# SW480 rerep: inducers of DNA re-replication in SW480 colon cancer cells | SW480 DNA re-replication, Hoechst DNA content imaging, 48 h | Potency, µM (doses to about 46.1 µM), without a hit: at the highest dose re-replication activation, usual class: activators | 340,000 tested, 1.8% active; note: % of control where 0% means no effect; nearly all actives have a fitted effect of over 55% in size
#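 Image-based DNA-content assay: after two days of treatment, nuclei were labelled with the DNA dye Hoechst and imaged, and hits were compounds raising the count of nuclei showing high fluorescence intensity.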
# MCF10A rerep: DNA re-replication induction in MCF 10a cells; MCF 10A DNA re-replication, Hoechst nuclear intensity, 48 h; Potency, µM (series often up to 46.1 µM), for the others: top-dose activity, positive = re-replication, most hits filed as activators; 350,000 tested, 2.9% active; note: % of control where 0% means no effect; nearly all actives have a fitted effect of over 50% in size
# HT1080 IDH1KD tx: toxicity to HT-1080 IDH1 knockdown cells (counter line); HT-1080 IDH1 knockdown viability, ATP luminescence, 48 h; Potency, µM (series often up to 46.1 µM), without a hit: top-dose activity, negative = toxicity, most hits filed as cytotoxic; 360,000 tested, 2% active; AID 686971;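 note: 0% = DMSO wells and -100% = cell-free medium wells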
#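 In this qHTS, HT-1080 cells depleted of IDH1 are exposed for 48 h at 37 °C to compound titrations. Toxicity is scored from CellTiter-Glo luminescence, with DMSO as full viability and medium alone as none.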
# HT1080-NT tox: kills 2HG-producing HT-1080-NT fibrosarcoma cells | Potency, µM (doses to about 46.1 µM), inactives show at the top dose activity, negative = less viability, usual class: cytotoxic | HT-1080-NT fibrosarcoma viability, CellTiter-Glo ATP luminescence, 48 h | 360,000 tested, 1.6% active;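 note: NT is the 2HG producing partner of a matched IDH1 knockdown line; 0% = DMSO-treated cells and -100% = media-only wells without cells; nearly all actives have a fitted effect of over 55% in size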
#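 HT-1080-NT; 750 cells/well; 5% FBS RPMI; 48 h compound, 37 degrees C; CellTiter-Glo luminescence; curve fitting and curve-class assignment.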
# KB-3-1 cytotox: KB-3-1 parental cell cytotoxicity; KB-3-1 viability, CellTiter-Glo ATP luminescence, 72 h; Potency, µM (highest dose often 46.1 µM), most hits filed as cytotoxic; AID 1347075; 400,000 tested, 1.4% active; note: % is set by controls: 0 for no effect and ±100 for the full control effect; nearly all actives have a fitted effect of over 60% in size
#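 Multi-concentration cytotoxicity screen in KB-3-1 cells grown in DMEM lacking phenol red with 10% FBS. After 72 h at 37 °C with compound, ATP-dependent luminescence was recorded.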
# KB-V1 cytotox: KB-V1 MDR subline cytotoxicity | AID 1347076 | KB-V1 MDR cells viability, CellTiter-Glo, 72 h | 400,000 tested, 3.4% active | Potency, µM (highest dose often 46.1 µM), most hits filed as cytotoxic; note: % is set by controls: 0 for no effect and ±100 for the full control effect; nearly all actives have a fitted effect of over 60% in size
#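 Potencies derive from concentration-effect curves fitted to normalized luminescence (CellTiter-Glo) of KB-V1 cells treated for 72 h at 37 degrees C in phenol-red-free DMEM containing 10% FBS.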
# Active calls of the source: *; i = inactive; ? = inconclusive; / = no result shown; [ ] = dose if it differs, or a comment. Only some compounds are listed: those with a hit (about 7.9% of all), similar ones and a draw of the others. Calls come from the whole dose curve; as a rule, active = well fitted curve in the direction sought with a large enough effect; inconclusive = small, poorly fitted or top-dose-only effect, or another doubt; inactive = no such curve, though single readings can be large; an effect the other way counts as inactive or inconclusive. Potency is the fitted concentration of half-maximal effect.
SMILES,SW480 rerep,MCF10A rerep,HT1080 IDH1KD tx,HT1080-NT tox,KB-3-1 cytotox,KB-V1 cytotox
COc1ccc([C@H]2[C@H](C(=O)OC(C)(C)C)N3N=Cc4ccccc4C3C23C(=O)c2ccccc2C3=O)cc1OC (stereo not given in full),-3%,3%,0%,-7%,i,8.2µM*
Cc1ccccc1CSc1ncc(CO)n1Cc1ccc(F)cc1,/,/,/,/,i,i
Nc1nonc1-n1nnc(C(=O)N/N=C/c2ccc(Br)cc2)c1CSC1=NCCS1,?,?,?,-11%,?,i
Cc1cccc(-n2c(C)cc(/C=C3\C(=N)N4N=C(CC(C)C)SC4=NC3=O)c2C)c1,-3%,1%,18%,17%,i,i
COc1ccc(Cn2cc(CN3CC(N4CCN(CCO)CC4)CS3(=O)=O)nn2)cc1 (stereo not given),/,/,1%,21%,i,i
COc1ccc(NC(=S)NNC(=O)c2ccccc2OC(F)F)cc1,0.58µM*,?,3.5µM*,3.5µM*,i,i
Cc1cccc(NC(=O)CSc2nc(-c3cccs3)cc(C(F)(F)F)c2C#N)c1,/,/,/,/,i,i
CC(C)NC(=O)COC(=O)c1ccccc1OCC(=O)Nc1ccc(Br)cc1,/,/,-10%,-24%,/,/
CCOc1ccccc1C(=O)NC1CCN(Cc2nnnn2C2CCCC2)CC1,-1%,21%,-1%,-2%,i,9.2µM*
C=CCSc1nnc(C)c(/C=C/Nc2ccc(Cl)cc2)n1,?,21µM*,-16%,-9%,i,i
CC[N+]1(C)CCC(O)(/C=C/c2ccccc2)C(C(=O)/C=C/c2ccccc2)C1 (stereo not given),21µM*,?,7.3µM*,-17%,?,?
COc1cc(O)c(NC(C)=O)c2nonc12,-9%,-3%,-2%[9.24 µM],0%,i,i
CC(=O)/C=C/c1ccc2ccccc2n1,9.2µM*,15µM*,?,?,i,i
CCCc1nc2c([nH]1)c(=O)n(C)c(=O)n2C,12%,-2%,3%,?,i,i
C/C(=N\Nc1ncc(Cl)cc1Cl)c1ccccn1,-7%,-6%,0.23µM*,?,?,?
Cc1cc(F)ccc1NC(=O)C1CCC(CNS(=O)(=O)c2ccc3c(c2)CCCC(=O)N3)CC1 (stereo not given),/,/,/,/,i,i
Cc1ccc2c(c1)S/C(=C/c1ccc[n+](CCO)c1)N2C,-1%,23%,?,-17%,2.6µM*,i
COc1cc(OC)cc(C(=O)Nc2ccc(NC(=O)c3ccco3)c(C)c2)c1,6%,7%,23µM*,?,i,?
O=C(Cc1n[nH]c(=O)c2ccccc12)OCC(=O)c1ccc(F)cc1,0%,4%,8%,0%,i,i
COC(=O)c1c(-c2ccccc2)csc1NC(=O)c1c(-c2ccccc2)noc1C,?,?,?,-4%,i,5.8µM*
Cc1cc2c(NCCc3ccccc3)ncnc2s1,-3%,0%,?,-23%,i,i
Cc1ccc(NC(=O)c2ccc(N3CCOCC3)c([N+](=O)[O-])c2)cc1S(=O)(=O)N1CCOCC1,-10%,1%,-15%,-3%,21µM*,?
Cc1ccc(NNC(=O)C(O)(c2cccc(C(F)(F)F)c2)c2cccc(C(F)(F)F)c2)cc1,?,12µM*,7.3µM*,7.3µM*,16µM*,?
CCCCn1c(SCC(=O)N2c3ccccc3Sc3ccccc32)nc2c1c(=O)n(C)c(=O)n2C,?,20%,?,-29%,16µM*,15µM*
CCN(C(=O)COc1ccc2ccc(=O)oc2c1)C1CCCCC1,-6%,0%,14%,11%,i,18µM*
SMILES,SW480 rerep,MCF10A rerep,HT1080 IDH1KD tx,HT1080-NT tox,KB-3-1 cytotox,KB-V1 cytotox
CCOC(=O)c1ccc(NC(=O)c2c(NCc3ccc(OC)c(OC)c3OC)sc3c2CCC(C)C3)cc1 (stereo not given),/,/,/,/,i,i
O=C(CN1CCC(n2nnc3cc(F)ccc32)CC1)NC1CC1,-4%,1%,13%,9%,i,?
CC(C)C1C(=O)N(Cc2cn(CCC3OCCCO3)nn2)CCS(=O)(=O)N1Cc1ccc(-c2ccc(Cl)c(Cl)c2)cc1 (stereo not given),/,/,?,16µM*,?,?
CN(C(=O)c1cccc(NC(=O)Cc2cccc(NC(=O)C3CCN(C(=O)C4CCC4)CC3)c2)c1)C1CCC1,?,-2%,1%,-4%,i,i
Cc1cc(C)cc(N2CCn3c2nc2c3c(=O)n(CCc3ccccc3)c(=O)n2C)c1,/,/,/,/,i,i
COc1ccc(N2C(=O)c3ccc(C(=O)OC(C)C)cc3C2=O)cc1,?,?,0%,-23%,18µM*,i
CNC(=O)c1cc(C(=O)c2ccc(Cl)cc2)c[nH]1,8%,7%,15%,20%,i,i
COc1cccc(-c2cc(NC=O)c3ncc(-c4ccc(C(C)=O)cc4)n3c2)c1,/,/,10µM*,18µM*,5.2µM*,18µM*
CCNC(=S)Nc1ccc(N(c2ccccc2)C(C)C)cc1,9%,?,?,?,21µM*,13µM*
Cc1nn(C)c2c1c(C(F)(F)F)cc(=O)n2CC(=O)N1CCC(C)CC1,/,/,/,/,i,i
Cc1cc(C)cc(Nc2cnn(C34CC5CC(CC(CC(=O)O)(C5)C3)C4)c(=O)c2Cl)c1,?,23µM*,13%[9.24 µM],-6%,i,i
COc1cccc(N(CC(=O)Nc2ccc3c(c2)OCO3)S(=O)(=O)c2ccccc2)c1,16%,9%,-10%,-13%,i,16µM*
CCc1nn(CC(=O)NC2CC2)c(=O)c2cc3c(OC)cccc3n12,/,/,/,/,i,i
Cc1cccc(NC(=S)NNC(=O)c2ccccc2OC(F)F)c1,-7%,?,-3%,3%,?,16µM*
Cc1nn(Cc2ccc(F)cc2)c(C)c1NC(=O)c1cnn2c1NC(c1ccccc1)CC2C(F)(F)F (stereo not given),0%,-2%,-1%,10%[9.24 µM],i,i
COc1ccc(Br)c(C(=O)Nc2cc3c(cc2N2CCCC2)n(C)c(=O)c(=O)n3C)c1,/,/,/,/,i,?
COc1ccc(-c2cc(NC=O)c3ncc(-c4cccc(C(C)=O)c4)n3c2)cc1,/,/,?,-28%,i,i
Cc1nc2ccccc2n1/N=C/c1ccc([N+](=O)[O-])s1,?,18µM*,?,?,?,12µM*
Cc1cccc(NC(=S)NNC(=O)c2ccccc2Br)c1,2%,7%,-1%,1%,i,?
CN(Cc1ccccc1)C(=O)c1ccc(Nc2nc(C(N)COCc3ccccc3)cs2)nc1 (stereo not given),/,/,?,23µM*,i,i
CCN1CCN(C(c2cccc(OC)c2)c2c(O)cc(C)n(Cc3ccco3)c2=O)CC1 (stereo not given),/,/,/,/,i,i
